Test results reported in PubChem BioAssay AID504916 (The Scripps Research Institute Molecular Screening Center, 2011).
This is one part of the list. Calls of active or inactive are those of the source. The rule behind the calls is not given here.

Target: 5-hydroxytryptamine receptor 5A (Homo sapiens) (UniProt P47898)
Experiment: HTR5A inverse agonists, retest of hits, confirmation, cell-based, luminescence (AID 504916);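 note: 0% = cells with DMSO and 100% = no cells with DMSO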
Details: HTR5A-expressing cells, inverse agonism, at 9.3 µM, active compounds read high

Sequence of 5-hydroxytryptamine receptor 5A (Homo sapiens) (P47898 whole entry, looked up): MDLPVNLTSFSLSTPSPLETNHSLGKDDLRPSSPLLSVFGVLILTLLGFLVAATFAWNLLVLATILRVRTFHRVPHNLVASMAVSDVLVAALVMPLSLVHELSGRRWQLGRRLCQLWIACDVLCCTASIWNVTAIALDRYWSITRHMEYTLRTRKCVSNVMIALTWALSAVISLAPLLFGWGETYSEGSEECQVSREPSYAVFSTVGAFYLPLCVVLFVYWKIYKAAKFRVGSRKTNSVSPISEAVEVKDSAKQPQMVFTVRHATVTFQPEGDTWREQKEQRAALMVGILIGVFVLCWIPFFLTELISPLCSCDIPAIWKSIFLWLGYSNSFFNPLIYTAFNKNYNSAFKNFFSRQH

inhibition, inactive:
Cc1noc(C)c1COc1cccc(C(=O)Nc2cccnc2)c1 4.42%
COc1ccc(-c2nnc(SC(C)C(=O)NC3CC3)o2)cc1 (configuration not stated) 1.03%
CCOC(=O)NC(=O)C(=CNc1cccc(OC)c1)C(=O)NC(=O)OCC -98.8%
CCCCCCCCc1c(O)nc(-n2[nH]c(C)c(CCO)c2=O)[nH]c1=O -15.1%
O=C(/C=C/c1ccc(Cl)c([N+](=O)[O-])c1)c1ccc(O)cc1 -8.27%
Cc1cc(C)n(-c2ccc(Cl)c(C(=O)O)n2)n1 -6.82%
O=c1ccc2c(-c3ccccc3S(=O)(=O)O)c3ccc(O)c(O)c3oc-2c1O -16.7%
